PubChem BioAssay AID1159580 (chemical genetic matrix, 2015)
Where “and” joins values, the source holds several entries; their conditions need not be identical. Equal entries are not always repeated. In all, about 5,500 compounds went through this assay and about 2,000 (36%) were called active. Not shown: some 18% with an inconclusive outcome. Rule as the data show it: active = normalized growth mostly below about 0.91 (no sharp cut-off); inconclusive = no clear call, values can overlap the other calls; inactive = mostly above about 0.92. Some of the results follow.

Assay: chemical genetic growth profiling, strain panel (AID 1159580);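 also: tested at 20 µM; growth read once vehicle control cultures reached saturation at 30 °C; 1 = growth at the plate median or of vehicle wells; lower values mean less growth of the strain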
Details: S. cerevisiae deletion strains, growth OD

Measured: normalized growth

CC(=O)OCC(=O)[C@@]12OC3(CCCC3)O[C@@H]1CC1C3CCC4=CC(=O)C=C[C@]4(C)[C@@]3(F)[C@@H](O)C[C@@]12C (stereo partly specified)
inactive: locus YAL013W, strain DEP1, stronger effect = lower value 1.02 | locus YAL021C, strain ccr4, stronger effect = lower value 1.01 | locus YAL026C, strain drs2, stronger effect = lower value 1.02 | locus YAL030W, strain snc1, stronger effect = lower value 1.02 | locus YBL061C, strain skt5, stronger effect = lower value 1.03 | locus YBR009C, strain hhf1, stronger effect = lower value 1.01 | locus YBR021W, strain FUR4, stronger effect = lower value 1.02 | locus YBR023C, strain chs3, stronger effect = lower value 1.01 | locus YBR171W, strain sec66, stronger effect = lower value 1.02 | locus YBR229C, strain ROT2, stronger effect = lower value 1.02 | locus YBR231C, strain swc5, stronger effect = lower value 1.02 | locus YBR279W, strain paf1, stronger effect = lower value 1.01 | locus YCL011C, strain gbp2, stronger effect = lower value 1.02 | locus YCL016C, strain dcc1, stronger effect = lower value 1.01 | locus YCL029C, strain bik1, stronger effect = lower value 0.985 | locus YCL069W, strain vba3, stronger effect = lower value 1.02 | locus YCR088W, strain abp1, stronger effect = lower value 1.02 | locus YDL005C, strain med2, stronger effect = lower value 1.02 | locus YDL035C, strain GPR1, stronger effect = lower value 1.01 | locus YDL040C, strain nat1, stronger effect = lower value 1.02 | locus YDL074C, strain BRE1, stronger effect = lower value 0.972 | locus YDL101C, strain DUN1, stronger effect = lower value 1.01 | locus YDL134C, strain PPH21, stronger effect = lower value 1.01 | locus YDL185W, strain tfp1, stronger effect = lower value 1 | locus YDL192W, strain arf1, stronger effect = lower value 1 | locus YDR001C, strain nth1, stronger effect = lower value 1.02 | locus YDR069C, strain doa4, stronger effect = lower value 1.01 | locus YDR101C, strain arx1, stronger effect = lower value 0.984 | locus YDR137W, strain rgp1, stronger effect = lower value 1.02 | locus YDR150W, strain NUM1, stronger effect = lower value 1.02 | locus YDR159W, strain sac3, stronger effect = lower value 1.02 | locus YDR162C, strain NBP2, stronger effect = lower value 1.02 | locus YDR195W, strain ref2 1.03 | locus YDR297W, strain sur2, stronger effect = lower value 1.02 | locus YDR318W, strain mcm21, stronger effect = lower value 1 | locus YDR334W, strain swr1, stronger effect = lower value 1.02 | locus YDR335W, strain msn5, stronger effect = lower value 1.01 | locus YDR388W, stronger effect = lower value 1 | locus YDR392W, strain spt3, stronger effect = lower value 1.03 | locus YDR502C, strain sam2, stronger effect = lower value 1.02 | locus YEL003W, strain gim4, stronger effect = lower value 1.02 | locus YEL037C, strain rad23, stronger effect = lower value 1.02 | locus YEL061C, strain CIN8 (second series), stronger effect = lower value 1.03 | locus YEL061C, strain CIN8, stronger effect = lower value 1.01 | locus YER015W, strain faa2, stronger effect = lower value 1.01 | locus YER016W, strain bim1, stronger effect = lower value 1.03 | locus YER110C, stronger effect = lower value 1 | locus YER111C, strain swi4, stronger effect = lower value 1.02 | locus YER155C, strain BEM2 (second series), stronger effect = lower value 1.08 | locus YER155C, strain BEM2, stronger effect = lower value 1.02 | locus YER167W, strain BCK2, stronger effect = lower value 1.02 | locus YFR010W, strain ubp6, stronger effect = lower value 1.02 | locus YGL078C, strain dbp3, stronger effect = lower value 0.987 | locus YGL086W, strain mad1, stronger effect = lower value 1 | locus YGL167C, strain pmr1, stronger effect = lower value 1.03 | locus YGL173C, strain kem1, stronger effect = lower value 1.02 | locus YGL227W, strain vid30, stronger effect = lower value 1.02 | locus YGL240W, strain doc1, stronger effect = lower value 1.03 | locus YGL248W, strain PDE1, stronger effect = lower value 1.01 | locus YGL253W, strain hxk2, stronger effect = lower value 0.963 | locus YGR078C, strain PAC10, stronger effect = lower value 1.01 | locus YGR135W, strain pre9, stronger effect = lower value 0.989 | locus YGR229C, strain SMI1, stronger effect = lower value 1.03 | locus YGR252W, strain gcn5, stronger effect = lower value 1.04 | locus YHR013C, strain ard1, stronger effect = lower value 1.03 | locus YHR027C, strain rpn1, stronger effect = lower value 1.02 | locus YHR030C, strain SLT2, stronger effect = lower value 1.01 and 0.976 | locus YHR079C, strain IRE1 (second series), stronger effect = lower value 0.986 | locus YHR079C, strain IRE1, stronger effect = lower value 0.978 | locus YHR094C, strain hxt1, stronger effect = lower value 0.991 | locus YHR129C, strain ARP1, stronger effect = lower value 1.01 | locus YHR142W, strain chs7, stronger effect = lower value 1 | locus YHR200W, strain rpn10, stronger effect = lower value 0.994 | locus YIL066C, strain RNR3, stronger effect = lower value 1.01 | locus YIL073C, strain SPO22, stronger effect = lower value 0.966 | locus YIL125W, strain kgd1, stronger effect = lower value 1.01 | locus YIR030C, strain dcg1, stronger effect = lower value 0.992 | locus YJL092W, strain hpr5, stronger effect = lower value 1.02 | locus YJL095W, strain BCK1 (second series), stronger effect = lower value 1.02 | locus YJL095W, strain BCK1, stronger effect = lower value 1.01 and 0.989 | locus YJL115W, strain asf1, stronger effect = lower value 1.03 | locus YJL129C, strain trk1, stronger effect = lower value 1.01 | locus YJL134W, strain LCB3, stronger effect = lower value 1.01 | locus YJL154C, strain vps35, stronger effect = lower value 1.02 | locus YJL164C, strain tpk1, stronger effect = lower value 1 | locus YJL166W, strain qcr8, stronger effect = lower value 1.02 | locus YJL168C, strain set2, stronger effect = lower value 1 | locus YJL187C, strain SWE1 (second series), stronger effect = lower value 1.01 | locus YJL187C, strain SWE1, stronger effect = lower value 1.03 | locus YJR043C, strain POL32, stronger effect = lower value 0.988 | locus YJR066W, strain TOR1, stronger effect = lower value 0.968
